Source: PubChem BioAssay (NCATS)
Values joined by “and” are separate entries in the source; they are usually repeats but may differ in a detail not shown here. Equal values may be shown once. Results filed as inconclusive are left out. Active and inactive are the calls of the source. Unless noted, calls come from the whole dose curve; as a rule, active = well fitted curve in the direction sought with a large enough effect; inconclusive = small, poorly fitted or top-dose-only effect, or another doubt; inactive = no such curve, though single readings can be large; an effect the other way counts as inactive or inconclusive.

Tests used:
[1] = qHTS assay for small molecule disruptors of the mitochondrial membrane potential - 1 hr assay (AID 651754; calls by dose curve; note: % is set by controls: 0 for no effect and ±100 for the full control effect; nearly all actives have a fitted effect of over 35% in size)
How it was run: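 HepG2 cells, attached overnight at 37C, were exposed to compound or DMSO vehicle for 1 hr at 37C, 5% CO2, then stained with Mito-MPS dye for 30 min. Red aggregate versus green monomer fluorescence reports membrane potential.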

[2] = qHTS assay for small molecule disruptors of the mitochondrial membrane potential - 5 hr assay (AID 651755; calls by dose curve; note: % is set by controls: 0 for no effect and ±100 for the full control effect; nearly all actives have a fitted effect of over 40% in size)
How it was run: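 HepG2, 2,000 cells/well, overnight attach; cpd or DMSO 5 hr, 37C/5% CO2; Mito-MPS 30 min 37C; fluor 490/535 + 540/590 nm.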

[3] = target: Tumor necrosis factor (Homo sapiens) (UniProt P01375); test: qHTS assay to identify small molecules that stimulate Tumor Necrosis Factor-alpha (TNF-alpha) secretion (AID 651757; active = well fitted curve in the direction sought with a large enough effect in the signal ratio; the % refers to the signal ratio; note: 0% is about no effect)
How it was run: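 THP-1 cells were exposed to compounds for 17 hrs at 37 C, after which secreted TNF-alpha was measured by homogeneous HTRF (TR-FRET) using cryptate- and XL665-labeled anti-TNF-alpha antibodies, read after 3 hr at room temperature.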

[4] = qHTS assay for environmental chemicals that activate the Aryl hydrocarbon Receptor (AhR) signaling pathway (AID 651777); conditions: 1A2-DRE human hepatoma cells, luciferase, 24 h; activation: stronger effect = higher value; note: % of control where 0% means no effect; nearly all actives have a fitted effect of over 15% in size
How it was run: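 Luminescence read-out: One-Glo added for 30 min at RT after 24 hr compound treatment (37 C, 5% CO2) of human hepatoma cells expressing a DRE/CYP1A2 promoter–luciferase reporter; increased signal indicates AhR activation.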

[5] = target: Peroxisome proliferator-activated receptor alpha (Homo sapiens) (UniProt Q07869); test: qHTS assay for small molecule agonists of the peroxisome proliferator-activated receptor alpha (PPARalpha) signaling pathway (AID 651778); conditions: PathHunter PPARalpha complementation, chemiluminescence, 6 h; stronger effect = higher value; note: % of control where 0% means no effect
How it was run: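 Chemiluminescence from complemented enzyme reported PPARalpha activation in cells after 6 hr of compound treatment at 37 C. The detection reagent was incubated for 60 min at room temperature, and compounds were scored as agonists.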

[6] = target: Nuclear receptor ROR-gamma (Homo sapiens) (UniProt P51449); test: qHTS assay for small molecule antagonists of the retinoid-related orphan receptor gamma (ROR-gamma) signaling pathway (AID 651802); note: series mostly up to about 92 µM; % is set by controls: 0 for no effect and ±100 for the full control effect; nearly all actives have a fitted effect of over 60% in size
How it was run: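 CHO cells carrying TET-inducible ROR-gamma and an ROR response element–luciferase reporter were exposed to compound, then induced with doxycycline. After 16hr at 37C, luminescence was read; lower signal indicates antagonism.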

[7] = qHTS assay for small molecule agonists of the antioxidant response element (ARE) signaling pathway measured by Nrf2-dependant transcriptional activity (AID 720636; active = well fitted curve in the direction sought with a large enough effect in the repeat runs; an effect the other way counts as inactive or inconclusive;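 note: HepG2 cells with an ARE-driven luciferase reporter; % of control where 0% means no effect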)
How it was run: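 HepG2 ARE-luc reporter line, 1% dialyzed FBS; 6 hr attachment at 37 C, compound pinned in, 16 hr at 37 C/5% CO2; ONE-Glo, 30 min RT, luminescence read.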

[8] = qHTS assay for small molecule antagonists of the retinoid-related orphan receptor gamma (ROR-gamma) signaling pathway - cell viability counter screen (AID 720652; active = well fitted curve in the direction sought with a large enough effect in the repeat runs; an effect the other way counts as inactive or inconclusive;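 note: series mostly up to about 92 µM; compound exposure lasted 16 hr before ATP read; % is set by controls: 0 for no effect and ±100 for the full control effect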)
How it was run: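 Counter screen in CHO cells carrying TET-inducible ROR-gamma and an ROR response element-luciferase reporter; cells plated 5 hr, compound pinned, doxycycline added, then 16 hr at 37 C. Viability read as intracellular ATP by CellTiter-Glo luminescence.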

[9] = qHTS assay for small molecule agonists of the antioxidant response element (ARE) signaling pathway measured by Nrf2-dependant transcriptional activity - cell viability counter screen (AID 720653; active = well fitted curve in the direction sought with a large enough effect in the repeat runs; an effect the other way counts as inactive or inconclusive; note: % is set by controls: 0 for no effect and ±100 for the full control effect); conditions: ARE-bla HepG2 viability, CellTiter-Glo ATP luminescence, 16 h; stronger effect = lower value
How it was run: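 Cytotoxicity counter screen: intracellular ATP quantified by CellTiter-Glo luminescence in the same ARE-bla HepG2 plates, after 16 h compound exposure and a 2 h beta-lactamase substrate step.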

[10] = qHTS assay for cell viability of HEK293 cells (AID 743288); conditions: ATP luminescence (CellTiter-Glo), 18 h, stronger effect = lower value; note: % is set by controls: 0 for no effect and ±100 for the full control effect; nearly all actives have a fitted effect of over 50% in size
How it was run: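 Environmental chemicals tested in qHTS format against parental HEK293 cells; 18 h treatment, 37 C; read-out ATP luminescence (CellTiter-Glo), 30 min RT development.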

[11] = qHTS assay for cell viability of the p53RE-bla HCT-116 cell line (AID 743292); note: % is set by controls: 0 for no effect and ±100 for the full control effect; nearly all actives have a fitted effect of over 55% in size
How it was run: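 Luminescent ATP quantitation (CellTiter-Glo) served as the viability read-out; reagent was added after 16 h compound exposure at 37 C and read after 30 min at room temperature. Cells: p53RE-bla HCT-116, 4,000 per well.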

[12] = target: Nuclear receptor subfamily 1 group I member 2 (Rattus norvegicus) (UniProt Q9R1A7); test: qHTS assay for small molecule activators of the rat pregnane X receptor (rPXR) signaling pathway (AID 651751; call rule not given here; note: 0% is about no effect); conditions: rPXR reporter cells, luciferase (One-Glo), 24 h
[13] = qHTS assay for small molecule activators of the human pregnane X receptor (PXR) signaling pathway (AID 720659; call rule not given here; note: 0% is about no effect)

Sequence of Nuclear receptor subfamily 1 group I member 2 (Rattus norvegicus) (Q9R1A7 whole entry, looked up): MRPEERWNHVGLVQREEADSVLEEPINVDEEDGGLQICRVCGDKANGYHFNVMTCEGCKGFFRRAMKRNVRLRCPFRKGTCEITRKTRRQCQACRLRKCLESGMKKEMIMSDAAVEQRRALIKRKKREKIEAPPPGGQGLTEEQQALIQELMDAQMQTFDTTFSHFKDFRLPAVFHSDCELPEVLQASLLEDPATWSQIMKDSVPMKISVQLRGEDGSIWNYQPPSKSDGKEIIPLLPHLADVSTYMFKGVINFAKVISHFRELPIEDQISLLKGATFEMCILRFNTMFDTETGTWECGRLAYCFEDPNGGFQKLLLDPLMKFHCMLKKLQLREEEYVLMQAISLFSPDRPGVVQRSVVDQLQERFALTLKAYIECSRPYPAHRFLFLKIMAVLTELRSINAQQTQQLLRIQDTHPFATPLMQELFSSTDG
Sequence of Nuclear receptor ROR-gamma (Homo sapiens) (P51449 whole entry, looked up): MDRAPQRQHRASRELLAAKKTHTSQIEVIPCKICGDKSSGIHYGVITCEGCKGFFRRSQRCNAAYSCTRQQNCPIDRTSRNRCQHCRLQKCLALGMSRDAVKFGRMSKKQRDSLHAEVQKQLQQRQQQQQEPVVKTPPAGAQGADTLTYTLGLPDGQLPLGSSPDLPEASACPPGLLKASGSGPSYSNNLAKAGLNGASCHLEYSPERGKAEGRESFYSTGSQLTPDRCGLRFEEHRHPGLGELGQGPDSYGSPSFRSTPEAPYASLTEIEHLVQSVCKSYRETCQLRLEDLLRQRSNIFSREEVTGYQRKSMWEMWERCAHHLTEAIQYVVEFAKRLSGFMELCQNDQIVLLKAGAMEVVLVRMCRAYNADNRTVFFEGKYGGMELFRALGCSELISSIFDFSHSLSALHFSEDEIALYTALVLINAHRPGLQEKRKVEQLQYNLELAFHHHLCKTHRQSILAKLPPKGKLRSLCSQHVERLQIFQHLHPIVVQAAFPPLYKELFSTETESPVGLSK
Sequence of Tumor necrosis factor (Homo sapiens) (P01375 whole entry, looked up): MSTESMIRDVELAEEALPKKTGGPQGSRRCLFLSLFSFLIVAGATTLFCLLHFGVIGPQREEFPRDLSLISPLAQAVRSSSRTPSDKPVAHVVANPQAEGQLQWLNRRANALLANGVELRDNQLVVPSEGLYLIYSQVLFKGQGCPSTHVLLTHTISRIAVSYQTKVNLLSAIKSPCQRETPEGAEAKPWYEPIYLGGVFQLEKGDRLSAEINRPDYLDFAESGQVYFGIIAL
Sequence of Peroxisome proliferator-activated receptor alpha (Homo sapiens) (Q07869 whole entry, looked up): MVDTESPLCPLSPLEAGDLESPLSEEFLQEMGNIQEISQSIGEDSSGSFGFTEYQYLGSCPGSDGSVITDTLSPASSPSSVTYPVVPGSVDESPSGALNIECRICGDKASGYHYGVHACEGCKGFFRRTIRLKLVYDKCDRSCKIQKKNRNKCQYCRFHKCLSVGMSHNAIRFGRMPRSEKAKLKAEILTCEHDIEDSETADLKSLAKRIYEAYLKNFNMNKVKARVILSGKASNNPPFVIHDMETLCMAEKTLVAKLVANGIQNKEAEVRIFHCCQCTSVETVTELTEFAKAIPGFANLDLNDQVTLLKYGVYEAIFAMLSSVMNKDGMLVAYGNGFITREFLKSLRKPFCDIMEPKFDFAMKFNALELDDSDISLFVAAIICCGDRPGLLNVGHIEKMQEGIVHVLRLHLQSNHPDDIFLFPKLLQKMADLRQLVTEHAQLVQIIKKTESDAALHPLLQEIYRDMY

Nc1cccc(S(=O)(=O)O)c1
inactive: Potency [1] | Potency [2] | Potency [3] | activation [4] -0.739% | max response [5] -1.84% | Potency [6] | outcome [7] | Potency [8] | max response [9] 8.17% | max response [10] 0.367% | Potency [11] | max response [12] 7.17%

CC(=O)OC(C)=O
inactive: Potency [1] | Potency [2] | Potency [3] | activation [4] 1.76% | max response [5] -5.07% | Potency [6] | outcome [7] | Potency [8] | max response [9] 5.05% | max response [10] 3.19% | Potency [11] | max response [12] 5.82% | outcome [13]

CC(C)c1ccccc1
inactive: Potency [1] | Potency [2] | Potency [3] | activation [4] -1.48% | max response [5] 3.38% | Potency [6] | outcome [7] | Potency [8] | max response [9] -7.17% | max response [10] -0.678% | Potency [11] | max response [12] -5.7% | outcome [13]

CC(=O)OC(C)C
inactive: Potency [1] | Potency [2] | Potency [3] | activation [4] -2.35% | max response [5] -3.3% | Potency [6] | outcome [7] | Potency [8] | max response [9] -4.19% | Potency [11] | max response [12] -1.92% | outcome [13]

FC(F)(F)c1cccc(Cl)c1
inactive: Potency [1] | Potency [2] | Potency [3] | activation [4] -0.497% | max response [5] -9.21% | Potency [6] | outcome [7] | Potency [8] | max response [9] -9.33% | max response [10] -5.31% | Potency [11] | max response [12] -6.22% | outcome [13]

C1COC1
inactive: Potency [1] | Potency [2] | Potency [3] | activation [4] -0.727% | max response [5] 0.481% | Potency [6] | outcome [7] | Potency [8] | max response [9] -0.519% | max response [10] 7.71% | Potency [11] | max response [12] -0.345% | outcome [13]

CCOc1cccc(N)c1
inactive: Potency [1] | Potency [2] | Potency [3] | activation [4] 1.67% | max response [5] 0.865% | Potency [6] | outcome [7] | Potency [8] | max response [10] 5.75% | Potency [11] | max response [12] -4.44% | outcome [13]

COC(=O)c1ccccc1
inactive: Potency [1] | Potency [2] | Potency [3] | activation [4] -0.388% | max response [5] -4.31% | Potency [6] | outcome [7] | Potency [8] | max response [10] 2.22% | Potency [11] | max response [12] 0.652% | outcome [13]

CCCCOCCOCCSC#N
inactive: Potency [1] | Potency [2] | Potency [3] | activation [4] -0.297% | max response [5] 0.043% | Potency [6] | outcome [7] | Potency [8] | max response [9] -6.26% | Potency [11] | max response [12] -2.98% | outcome [13]

Cc1cccc2ccccc12
inactive: Potency [1] | Potency [2] | Potency [3] | activation [4] -0.124% | max response [5] -1.89% | Potency [6] | outcome [7] | Potency [8] | max response [9] -3.61% | max response [10] 1.12% | Potency [11] | max response [12] 3.98% | outcome [13]

Cc1ccccc1C(N)=O
inactive: Potency [1] | Potency [2] | Potency [3] | activation [4] -0.0237% | max response [5] -0.838% | Potency [6] | outcome [7] | Potency [8] | max response [9] -2.23% | max response [10] 10.1% | Potency [11] | max response [12] -3.36% | outcome [13]

C=CCCCCCC
inactive: Potency [1] | Potency [2] | Potency [3] | activation [4] 0.992% | max response [5] -3.21% | Potency [6] | outcome [7] | Potency [8] | max response [9] -7.1% | max response [10] 3.39% | Potency [11] | max response [12] 3.09% | outcome [13]

CC/C=C1/OC(=O)c2ccccc21
inactive: Potency [1] | Potency [2] | Potency [3] | activation [4] 0.751% | max response [5] -2.48% | Potency [6] | outcome [7] | Potency [8] | max response [9] 4.48% | Potency [11] | max response [12] -1.09% | outcome [13]

CC(C)CCOC(=O)/C=C/c1ccccc1
inactive: Potency [1] | Potency [2] | Potency [3] | activation [4] 0.411% | max response [5] 0.372% | Potency [6] | outcome [7] | Potency [8] | max response [9] 5.13% | max response [10] -10.1% | Potency [11] | max response [12] 0.15% | outcome [13]

O=C(O)c1cccc([N+](=O)[O-])c1
inactive: Potency [1] | Potency [2] | Potency [3] | activation [4] 0.347% and -2.14% | max response [5] -2.18% and -2.21% | Potency [6] | outcome [7] | Potency [8] | max response [9] 20.3% and -7.83% | max response [10] 4.89% and -8.68% | Potency [11] | max response [12] -0.759% and -3.01% | outcome [13]

CC(=O)Nc1ccc(N)cc1
inactive: Potency [1] | Potency [2] | Potency [3] | activation [4] -0.109% | max response [5] 0.154% | Potency [6] | outcome [7] | Potency [8] | max response [10] -3.85% | Potency [11] | max response [12] 9.42% | outcome [13]

CCCCCCCCCCCCOCC1CO1 (stereo unspecified)
inactive: Potency [1] | Potency [2] | Potency [3] | activation [4] 0.152% | max response [5] -0.128% | Potency [6] | outcome [7] | Potency [8] | max response [9] 2.47% | max response [10] -5.24% | Potency [11] | max response [12] 1.3% | outcome [13]

CC(=O)Nc1cccc(N)c1
inactive: Potency [1] | Potency [2] | Potency [3] | activation [4] -0.0665% | max response [5] -7.63% | Potency [6] | outcome [7] | Potency [8] | max response [9] 1.46% | max response [10] 8.3% | Potency [11] | max response [12] -0.641% | outcome [13]

NC(=O)c1cccc([N+](=O)[O-])c1
inactive: Potency [1] | Potency [2] | Potency [3] | activation [4] 0.373% | max response [5] 2.42% | Potency [6] | outcome [7] | Potency [8] | max response [9] -9.57% | Potency [11] | max response [12] 6.83% | outcome [13]

CCCC=O
inactive: Potency [1] | Potency [2] | Potency [3] | activation [4] -0.933% | max response [5] 2.48% | Potency [6] | outcome [7] | Potency [8] | max response [9] -6.36% | Potency [11] | max response [12] 1.21% | outcome [13]

O=[N+]([O-])c1ccccc1CCO
inactive: Potency [1] | Potency [2] | Potency [3] | activation [4] 0.213% | max response [5] -1.29% | Potency [6] | outcome [7] | Potency [8] | max response [9] -3.69% | Potency [11] | max response [12] 5.68% | outcome [13]

O=[N+]([O-])c1cc(C(F)(F)F)ccc1Cl
inactive: Potency [1] | Potency [2] | Potency [3] | activation [4] 1.14% | max response [5] 0.399% | Potency [6] | outcome [7] | Potency [8] | max response [9] -6.2% | max response [10] -0.584% | Potency [11] | max response [12] 0.829% | outcome [13]

Cc1cccc(Br)c1
inactive: Potency [1] | Potency [2] | Potency [3] | activation [4] 0.194% | max response [5] -5.52% | Potency [6] | outcome [7] | Potency [8] | max response [9] 6.53% | max response [10] 1.57% | Potency [11] | max response [12] -3.61% | outcome [13]

BrC(Br)C(Br)Br
inactive: Potency [1] | Potency [2] | Potency [3] | activation [4] -0.0804% | max response [5] 6.41% | Potency [6] | outcome [7] | Potency [8] | max response [9] 0.416% | Potency [11] | max response [12] 0.617% | outcome [13]

CC(C)CO
inactive: Potency [1] | Potency [2] | Potency [3] | activation [4] -1.47% | Potency [6] | outcome [7] | Potency [8] | max response [10] 4.23% | Potency [11] | max response [12] 1.55% | outcome [13]

C/C=C(/C)C#N
inactive: Potency [1] | Potency [2] | Potency [3] | activation [4] 1.73% | max response [5] -2.14% | Potency [6] | outcome [7] | max response [9] -5.17% | max response [10] 0.0053% | Potency [11] | max response [12] 8.65% | outcome [13]

O=C(Cl)c1ccccc1[N+](=O)[O-]
inactive: Potency [1] | Potency [2] | Potency [3] | max response [5] 3.57% | Potency [6] | outcome [7] | Potency [8] | max response [9] 18.8% | max response [10] -5.53% | Potency [11] | max response [12] 1.88% | outcome [13]
